About 14,000 (4.5%) of roughly 310,000 compounds showed an effect of 50% or more. Effects have a minus sign here. For the sample, strong results were picked, then their nearest neighbours and some compounds at random.
target: human ether-à-go-go-related gene (hERG) potassium channel (human, UniProt Q12809); test: primary screen, population patch clamp on CHO cells stably expressing hERG; higher = less effect of the substance
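Note: peak tail current of the secondary pulse compared with the same well before compound.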

human ether-à-go-go-related gene (hERG) potassium channel, sequence (Q12809 whole entry, looked up): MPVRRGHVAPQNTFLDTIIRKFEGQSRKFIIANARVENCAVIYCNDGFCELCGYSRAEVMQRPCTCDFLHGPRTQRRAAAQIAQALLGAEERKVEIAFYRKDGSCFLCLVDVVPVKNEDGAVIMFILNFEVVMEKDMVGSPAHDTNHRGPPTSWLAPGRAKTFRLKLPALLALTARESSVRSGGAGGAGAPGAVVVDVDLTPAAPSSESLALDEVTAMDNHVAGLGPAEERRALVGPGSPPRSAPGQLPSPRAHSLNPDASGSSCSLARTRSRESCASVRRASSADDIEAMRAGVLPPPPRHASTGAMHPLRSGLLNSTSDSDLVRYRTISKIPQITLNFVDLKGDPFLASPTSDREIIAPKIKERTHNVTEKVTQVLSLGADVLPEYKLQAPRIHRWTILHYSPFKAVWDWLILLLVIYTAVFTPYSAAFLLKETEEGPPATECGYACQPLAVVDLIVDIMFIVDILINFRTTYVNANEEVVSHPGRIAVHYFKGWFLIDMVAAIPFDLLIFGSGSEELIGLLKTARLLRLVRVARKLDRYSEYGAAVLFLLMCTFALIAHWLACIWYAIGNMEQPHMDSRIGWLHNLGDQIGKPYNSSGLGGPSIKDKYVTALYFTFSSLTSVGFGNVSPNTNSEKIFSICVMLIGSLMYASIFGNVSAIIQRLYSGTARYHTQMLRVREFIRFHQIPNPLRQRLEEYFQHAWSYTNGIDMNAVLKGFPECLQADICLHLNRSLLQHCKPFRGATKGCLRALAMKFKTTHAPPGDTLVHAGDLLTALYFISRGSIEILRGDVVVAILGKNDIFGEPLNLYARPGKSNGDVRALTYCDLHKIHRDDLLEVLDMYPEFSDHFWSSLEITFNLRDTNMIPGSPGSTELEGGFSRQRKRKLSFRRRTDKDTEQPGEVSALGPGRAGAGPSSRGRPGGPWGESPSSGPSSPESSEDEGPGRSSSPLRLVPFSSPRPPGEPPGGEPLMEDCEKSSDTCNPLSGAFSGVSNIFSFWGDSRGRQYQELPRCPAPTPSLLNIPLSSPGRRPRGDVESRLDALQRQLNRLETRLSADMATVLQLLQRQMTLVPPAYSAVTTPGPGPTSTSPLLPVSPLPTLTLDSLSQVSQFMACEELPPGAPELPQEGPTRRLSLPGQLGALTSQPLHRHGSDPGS

| Structure (SMILES) | hERG current change (%, negative = inhibition) at 10uM [%] |
| --- | --- |
| C=CCn1c(SCn2nnc3ccccc3c2=O)nnc1-c1ccc(Br)cc1 | -62.7 |
| O=C(Nc1ccc(Cl)cc1)C1=Cc2ccccc2OC1 | -9.34 |
| O=C(c1ccc2ccccc2c1)N1CCc2ccccc21 | 3.51 |
| Cc1cc(C)cc(NC(=O)CSc2nnc(-c3ccncc3)o2)c1 | -22.8 |
| CSc1sc(C(=O)N(C)C)cc1S(=O)(=O)C(C)C | 1.94 |
| Cc1cc(C)n2nc(NCc3cccc(Br)c3)nc2n1 | -70 |
| O=C(NCCCn1ccnc1)c1noc2c1CCCC2 | -41.8 |
| C=CCN1C(=O)NC(c2ccc(OC)cc2)(C(F)(F)F)S/C1=C(\C#N)c1nnc(N2CCOCC2)n1-c1ccccc1 (stereo not drawn) | -62.4 |
| COC(=O)c1ccc2c(c1)C(C)(C)C(/C=C/c1ccc(O)cc1)=[N+]2C.[I-] | -70.9 |
| CC1N(C)c2cc(NC(=O)c3ccco3)c(P(=O)(Nc3ccc([N+](=O)[O-])cc3)N3CCOCC3)cc2C1(C)C (stereo not drawn) | -56 |
| CC(=O)Oc1ccc(/C=C(\NC(=O)c2ccco2)C(=O)Nc2ccc(C(C)=O)cc2)cc1 | -26.2 |
| Oc1ccc(/C=N/Nc2nccnc2Cl)cc1 | 1.47 |
| C[C@H](NC(=O)[C@@H]1Cc2ccccc2CN1)C(=O)Nc1ccc2c(c1)OCCO2 | 3.18 |
| CC(=O)OCCN(Cc1ccccc1)Cc1ccc2c(c1)OCO2 | -10.8 |
| C[n+]1ccccc1C1CCCC/C1=N\Nc1ccc([N+](=O)[O-])cc1[N+](=O)[O-].[I-] (stereo not drawn) | -11.8 |
| O=C(NCc1cccs1)C1CCN(S(=O)(=O)c2ccc(Cl)cc2)CC1 | 4.41 |
| COc1ccc(CNS(=O)(=O)c2cc(-c3cc(C)no3)ccc2C(C)C)cc1 | -14.9 |
| COc1ccc(C2CC(c3ccccc3)Nc3nc(NC(=O)c4cccs4)nn32)cc1 (stereo not drawn) | -52 |
| Cc1cc(C(=O)NC(C)c2ccccc2)c2cc(F)ccc2n1 (stereo not drawn) | 3.06 |
| COc1ccc(C(C)C)cc1S(=O)(=O)N1CCC(C(=O)NCc2cccnc2)CC1 | -5.48 |
| CCCC(=O)C1=C(O)C(C(=O)OC)C(C)(C)CC1=NC(C)C (stereo not drawn) | 15.1 |

| Structure (SMILES) | hERG current change (%, negative = inhibition) at 10uM [%] |
| --- | --- |
| CC(C)(O[C@@H]1O[C@H](CO)[C@@H](O)[C@H](O)[C@H]1O)[C@@H]1CC=C(C(=O)O)CC1 | 15.5 |
| COc1cc(CN2CCc3ccc(NC(=O)CCc4ccccc4OC)cc3C2)ccc1O | -37.3 |
| CN1CCN(C(=O)C2=C[C@H](c3ccc(Br)cc3)C[C@H](OCCCCO)O2)CC1 | -47.7 |
| Cc1ccc(-c2csc(NC(=O)c3ccc([N+](=O)[O-])o3)n2)cc1 | 6.85 |
| COc1ccc(OC)c(NC(=O)c2cnc(Nc3ccccc3OC)c3ccccc23)c1 | -7.53 |
| O=C(CC1C(=O)NCCN1Cc1ccc(F)cc1)NCCN1CCCc2ccccc21 (stereo not drawn) | -66.1 |
| COC(=O)c1cc(S(=O)(=O)NCCc2ccc(C)cc2)c[nH]1 | -9.92 |
| CCc1cc2cccc(C)c2nc1SCC(=O)NNC(=O)c1ccco1 | -0.00372 |
| Cc1ccc(-c2cc(=O)c3ccccc3[nH]2)cc1 | 13.6 |
| Cc1ccc(C(=O)N/C(=C\c2ccccc2)C(=O)NCCN2CCOCC2)cc1 | -62.4 |
| O=C(CCC(=O)c1cccs1)NCc1cccc(C(F)(F)F)c1 | -7.88 |
| CN(C)S(=O)(=O)c1cccc(COc2ccccc2C(=O)Nc2ccccc2)c1 | -14.4 |
| CC(C)Oc1cccc(C(=O)NC(=S)Nc2ccc3c4c(cccc24)CC3)c1 | 14.9 |
| Cc1ccc2nc(SCC(=O)N3CCC(C)CC3)nc(=O)n2c1 | -9.74 |
| CCOC(=O)c1sc(NC(=O)c2ccc(S(=O)(=O)N3CCCCC3)cc2)nc1-c1ccccc1 | 18.1 |
| O=C(c1cccc(C(F)(F)F)c1)C1CCCN(Cc2ncc[nH]2)C1 (stereo not drawn) | 0.0209 |
| CCN(CC(=O)NCc1ccc(Cl)cc1)C(=O)CN1C(=O)NC(CC)(c2ccccc2)C1=O (stereo not drawn) | -6.03 |
| N=c1n(Cc2ccccc2)c2ccccc2n1Cc1ccccc1 | -62.1 |
| O=C(CCC(=O)Nc1ccccc1)NNC(=O)c1ccco1 | 8.99 |
| O=S(=O)(c1cccs1)N1CCC(Cc2ccccc2)CC1 | 6.58 |
| COc1ccc(CN(CCC(c2ccco2)C(C)C)C(C)=O)cc1OC (stereo not drawn) | 0.825 |

— article PMC4336329 (PLoS ONE, 2015)
